Assay [1] is described as follows: qHTS assay for small molecule agonists of the p53 signaling pathway (AID 651631; calls by dose curve; also: nearly all actives have a fitted effect of over 15% in size). In a few lines:
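HCT-116 cells carrying a beta-lactamase reporter under p53 response elements were dosed with compound for 16 h at 37 °C. LiveBLAzer B/G FRET substrate was then added for 2 h at room temperature, and fluorescence intensity was read to detect pathway agonism.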
In general terms: qHTS replaces the single test concentration by a dilution series.

The nature of assay [2]: qHTS assay for small molecules that induce genotoxicity in human embryonic kidney cells expressing luciferase-tagged ATAD5 (AID 651632). Also: nearly all actives have a fitted effect of over 15% in size. In a few lines:
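A rise in luciferase signal from ATAD5-tagged HEK293T cells marks genetic stress. Cells were exposed to compounds for 16 hr at 37C, 5% CO2, then luciferase was quantified after a 30 min room-temperature incubation with Amplite.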

A short description of assay [3]: qHTS assay for small molecule agonists of the p53 signaling pathway - cell viability (AID 651633; calls by dose curve;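 also: p53RE-bla HCT reporter cells with a stable beta-lactamase p53 reporter; series mostly up to about 83 µM; nearly all actives have a fitted effect of over 30% in size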). In short, it runs like this:
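p53RE-bla cells, seeded at 4,000 per well and rested 5 h at 37 C/5% CO2, received compounds in DMSO for 16 h at 37 C. CellTiter-Glo was then added, and luminescence was read after 30 min at room temperature to gauge cytotoxicity.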

Assay [4] can be described thus: qHTS assay for small molecules that induce genotoxicity in human embryonic kidney cells expressing luciferase-tagged ATAD5 - cell viability (AID 651634; calls by dose curve; also: nearly all actives have a fitted effect of over 25% in size). In short, it runs like this: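 Cytotoxicity counter-readout: after 15.5 hr compound treatment at 37C, live-cell protease activity in ATAD5-luciferase HEK293T cells measured by CellTiter-Fluor fluorescence, 30 min development at 37C.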

The nature of assay [5]: qHTS assay for small molecule disruptors of the mitochondrial membrane potential - cell viability (AID 720634; calls by dose curve; also: nearly all actives have a fitted effect of over 20% in size; also: potency is read from the fitted curve at half-maximal effect). In a few lines:
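Cytotoxicity was quantified from ATP content by CellTiter-Glo luminescence in the same wells as the MMP dye read-out. HepG2 (2,000 cells/well) were plated overnight and exposed to compounds for 1 hr at 37 C.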

The nature of assay [6]: qHTS assay for small molecule disruptors of the mitochondrial membrane potential (AID 720635). Also: potency is read from the fitted curve at half-maximal effect. In short, it runs like this: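 HepG2 cells (2,000/well) attached overnight at 37C, then took compound for 1 hr at 37C, 5% CO2. Mito-MPS dye was added for 30 min; fluorescence was read at 490/535 nm (monomers) and 540/590 nm (aggregates).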
The nature of assay [7]: qHTS assay to test for compound auto fluorescence at 535 nm (green) in HepG2 cells (AID 720675).
Assay [8] in a line: qHTS assay to test for compound auto fluorescence at 460 nm (blue) in HEK293 cells (AID 720678). In a few lines:
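Cells were seeded and left to adhere for 4-5 hr at 37C. Compounds were then pin-transferred. After an overnight incubation at 37C under 5% CO2, intrinsic fluorescence at 405/460 nm was measured and referenced to triamterene.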

Assay [9] is described as follows: qHTS assay to test for compound auto fluorescence at 590 nm (red) in HepG2 cells (AID 720674). In a few lines: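 Compound auto-fluorescence is scored relative to Rose Bengal sodium, measured at 540/590 nm in live HepG2 cultures after 1 hr compound contact (37 C, 5% CO2).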
A short description of assay [10]: qHTS assay to test for compound auto fluorescence at 590 nm (red) in HEK293 cells (AID 720679). In a few lines: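 Each well held 2,000 HEK293 cells in medium containing 10% dialyzed FBS. Following 4-5 hr attachment at 37C, 23 nL test compound or DMSO was added; plates sat overnight, and red fluorescence (540/590nm) was recorded.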

Values joined by “and” are separate entries in the source; they are usually repeats but may differ in a detail not shown here. Identical values can stand only once. Results filed as inconclusive are left out. A structure can be active in one record and inactive in another. Active and inactive are the calls of the source. Unless noted, calls follow the shape of the dose curve; as a rule, active = well fitted curve in the direction sought with a large enough effect in the repeat runs; inconclusive = weak or mixed curves; inactive = no such curve, though single readings can be large; an effect the other way counts as inactive or inconclusive.
% is scaled to controls: 0 for no effect and ±100 for the full control effect.

`CCOCC(=O)O`: the compound was classed as inactive in assay [1], in assay [2], in assay [3], in assay [7] and in [8]. For the same compound, the Potency result in assay [4], in [5] and in [6] was “inactive” each time.

As for `CN/C(=C\[N+](=O)[O-])NCCSCc1csc(CN(C)C)n1`, the compound was called inactive in [1], in assay [2], in assay [3], in assay [9], in [7] and in assay [8]. The Potency result in [4], in [5] and in assay [6] was “inactive” each time.

Take `CCNc1ccccc1`: the outcome in assay [1], in [2], in assay [3], in assay [7], in [8] and in assay [10] was inactive. Besides, the Potency result in [4] and in [5] was “inactive” each time. Moreover, the Potency in assay [6] was 24.8 µM (active) and inactive.

In the case of `NCCCCCCN`, the result in assay [1], in assay [2], in assay [3], in [9], in assay [7] and in assay [8] was inactive. The result in assay [10] was inactive. For the same compound, the Potency entry in assay [4], in assay [5] and in [6] was “inactive” in each case.

With `CC(C)OC(=O)COc1ccc(Cl)cc1Cl`, the outcome in assay [1], in [2], in assay [3], in assay [9], in [7] and in [8] was inactive. In [10], the result was inactive. For the same compound, the Potency entry in assay [4], in [5] and in [6] was “inactive” each time.

On to `Cc1ccc(C(C)C)c(O)c1`, for which the compound was classed as inactive in [1], in assay [2], in [3], in assay [9], in assay [7] and in assay [8]. The call in assay [10] was inactive. For the same compound, the Potency result in [4] was “inactive”. The Potency entry in assay [5] was “inactive and 61.1 µM (active)”; in assay [6] it was 24.3 µM (active).

Consider `CC(=O)CC(C)(C)O`, for which the call in assay [1], in assay [2], in [3], in assay [7], in assay [8] and in assay [10] was inactive. For the same compound, the Potency result in assay [4], in assay [5] and in assay [6] was “inactive” each time.

Take `CCCCCCO`: the call in assay [1], in [2], in assay [3], in assay [9], in assay [7] and in assay [8] was inactive. The Potency result in assay [4], in assay [5] and in assay [6] was “inactive” each time.

Regarding `C=CC(=O)OCCC(=O)O`, the compound was called inactive in assay [1], in assay [2], in [3], in assay [7], in assay [8] and in [10]. For the same compound, the Potency result in assay [4], in assay [5] and in [6] was “inactive” throughout.

Take `C[Si]1(C)O[Si](C)(C)O[Si](C)(C)O[Si](C)(C)O1`: the compound was classed as inactive in assay [1], in assay [2], in assay [3], in assay [7], in [8] and in [10]. The Potency result in assay [4], in assay [5] and in assay [6] was “inactive” throughout.

As for `CCc1ccccc1CC`, the compound was called inactive in assay [1], in [2], in assay [3], in assay [9], in assay [7] and in assay [8]. Moreover, the Potency entry in [4] and in assay [5] was “inactive” throughout. Moreover, the ratio activity, negative = MMP loss in assay [6] was 5.07% [at 17.9 µM] (inactive).

In the case of `COc1ccc([N+](=O)[O-])cc1N`, the result in assay [1], in assay [2], in assay [3], in assay [9], in [7] and in assay [8] was inactive. The call in [10] was inactive. Further, the Potency entry in assay [4] and in assay [5] was “inactive” throughout. In addition, in assay [6], the Potency is 48.8 µM (active).

For `C=C(C)C(=O)OCC(C)C`, the call in [1], in [2], in [3], in assay [9], in assay [7] and in assay [8] was inactive. Besides, the Potency result in assay [4], in [5] and in assay [6] was “inactive” each time.

Consider `CC(C)CC(=O)CC(C)CC(C)C` (stereo unspecified), for which the outcome in assay [1], in [2], in assay [3], in [9], in [7] and in [8] was inactive. For the same compound, the compound was classed as inactive in [10]. In addition, the Potency result in [4], in assay [5] and in assay [6] was “inactive” throughout.

Regarding `c1ccc2c(c1)Cc1ccccc1-2`, the outcome in assay [1], in assay [2], in [3], in assay [9], in assay [7] and in assay [8] was inactive. Moreover, the Potency result in assay [4], in [5] and in assay [6] was “inactive” in each case.

For `CCCCCCCCCCCC(=O)OC`, the call in assay [1], in assay [2], in assay [3], in [9], in assay [7] and in assay [8] was inactive. The outcome in assay [10] was inactive. The Potency entry in [4], in assay [5] and in assay [6] was “inactive” each time.

`NC(=S)NNC(N)=S`: the compound was classed as inactive in assay [1], in [2], in [3], in assay [9], in assay [7] and in assay [8]. Moreover, in [10], the result was inactive. The Potency result in [4], in assay [5] and in [6] was “inactive” throughout.

As for `CC(CCO)CC(C)(C)C` (stereo unspecified), the compound was classed as inactive in [1], in assay [2], in assay [3], in [9], in [7] and in assay [8]. Besides, the compound was classed as inactive in assay [10]. For the same compound, the Potency result in [4], in assay [5] and in assay [6] was “inactive” in each case.

In the case of `CC(O)CC(C)(C)O` (stereo unspecified), the outcome in assay [1], in assay [2], in [3], in [9], in assay [7] and in assay [8] was inactive. Moreover, the outcome in assay [10] was inactive. Besides, the Potency result in assay [4], in assay [5] and in assay [6] was “inactive” each time.

Take `CSc1ccc(Cl)cc1`: the outcome in assay [1], in [2], in [3], in [9], in assay [7] and in assay [8] was inactive. For the same compound, the compound was called inactive in assay [10]. Also, the Potency entry in assay [4], in assay [5] and in assay [6] was “inactive” throughout.

Regarding `CCNC(=S)NCC`, the compound was classed as inactive in [1], in assay [2], in assay [3], in assay [9], in assay [7] and in assay [8]. In assay [10], the call was inactive. Further, the Potency entry in assay [4], in [5] and in assay [6] was “inactive” throughout.

In the case of `CN(C)c1ccc(Cc2ccc(N(C)C)cc2)cc1`, the compound was called inactive in assay [1], in [2], in [3], in assay [7] and in assay [8]. Further, the Potency entry in assay [4] and in assay [5] was “inactive” throughout. In addition, the Potency in assay [6] was 54.7 µM (active) and inactive.

Regarding `CC(=O)Oc1ccc(C)cc1`, the compound was classed as inactive in assay [1], in assay [2], in assay [3], in [9], in assay [7] and in assay [8]. For the same compound, the result in [10] was inactive. The Potency entry in assay [4], in assay [5] and in [6] was “inactive” throughout.

Take `COCCOC(=O)c1ccccc1C(=O)OCCOC`: the result in assay [1], in assay [2], in assay [3], in assay [9], in [7] and in [8] was inactive. In assay [10], the result was inactive. Also, the Potency entry in [4], in assay [5] and in assay [6] was “inactive” in each case.

As for `O=C1CCCC1`, the outcome in [1], in assay [2], in assay [3], in [9], in [7] and in assay [8] was inactive. In addition, the Potency entry in assay [4], in [5] and in [6] was “inactive” each time.

Values taken from PubChem BioAssay (Tox21).
